# Screens deposited in PubChem BioAssay by several laboratories.
# NALP1 inh – NALP1 inhibition | S. cerevisiae NALP1/ASC/caspase-1 growth, X-gal OD620, 72 h | inhibition, % at 10 µM | hit rate 0.61% among 280,000 | AID 2071; in the data active means inhibition mostly above about 24%, no sharp cut-off; inactive means mostly below about 32%
# Hsp70 act – switches on Hsp70 transcription; HeLa Hsp70 promoter luciferase reporter, luminescence; scaled: vehicle 0, proteasome-inhibitor control 100%; activation, % at 10 µM; hit rate 0.04% among 200,000; AID 1203;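 active means activation above the mean across all tested compounds plus 3 SD, cutoff set per campaign, cut at about 5.5% in these data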;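 further: 100% = MG132 at 30 µM as the positive control and 0% = DMSO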
# HSF1 activator – increases HSF-1 driven luciferase reporter signal | NIH3T3-HGL HSF-1 luciferase reporter, MG132, 8 h; 100% = twice DMSO control signal | activation, % at 9 µM | hit rate 1.7% among 300,000 | AID 504408;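 active means mean replicate activation of at least 50% with a set share of replicates each reaching 50%; inconclusive means only one of those two conditions met; inactive means mean below 50% and too few replicates reaching it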;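 further: 0% = median of the neutral control wells and 100% = twice that signal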
# HSF1 inh – HSF1 inhibition; NIH3T3-HGL HSE-luciferase, MG132-induced, luminescence 8 h; active compounds read low; activity change, negative = inhibition, % at 7.5 µM (by protocol); hit rate 0.77% among 300,000; AID 2098;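 active means more than half of replicate wells show activity change below -50%, luminescence cut by over half; inconclusive means some wells, but at most half, below -50%; inactive means no replicate well below -50%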;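 further: luciferase reports HSF-1 transcriptional activity via heat shock element; 0% = median of DMSO wells and -100% = zero luminescence signal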
# HSP90 inh – inhibitors of HSP90 luciferase refolding in rabbit reticulocyte lysate; luciferase refolding luminescence, 3 h; inhibition, % at 5.6 µM; hit rate 0.91% among 290,000; AID 1789;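 active means inhibition above the screen-wide mean plus 3 SD, computed separately per campaign, cut at about 16% in these data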;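 further: 0% = DMSO wells and 100% = 60 µM geldanamycin wells; inhibitors lower the luminescence because luciferase stays unfolded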
# p-CIP stab down – compounds decreasing mouse p/CIP protein stability | AID 1984 | decrease of EGFP signal, % at 10 µM | Q05BA5 | F442A p/CIP-EGFP cells, EGFP fluorescence, 16 h | hit rate 0.01% among 290,000;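 active means EGFP signal decrease of at least 30% at 10 µM or well 3 SD below plate mean, unless failing retest; inactive means the rest, including hits failing retest or dose response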
# HSP90 inh confirm – HSP90 inhibition, confirmation assay; shares compounds with HSP90 inh; AID 1846; rabbit reticulocyte lysate, luciferase refolding luminescence, 3 h; inhibition, % at 5.9 µM; hit rate 64% among 2,300; in the data active means inhibition above about 18%;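 further: 0% = vehicle wells and 100% = reference inhibitor wells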
# FLuc counter – counter-screen for HSP90 inhibitors: inhibitors of firefly luciferase; shares compounds with HSP90 inh; AID 1847; purified native firefly luciferase, luminescence; inhibition, % at 5.9 µM; hit rate 48% among 2,300;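 active means inhibition above the mean inhibition of all tested sample wells plus 3 SD, cut at about 10% in these data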;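 further: 0% = DMSO with luciferase and 100% = wells lacking luciferase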
# Target sequence (P08659 whole entry, looked up): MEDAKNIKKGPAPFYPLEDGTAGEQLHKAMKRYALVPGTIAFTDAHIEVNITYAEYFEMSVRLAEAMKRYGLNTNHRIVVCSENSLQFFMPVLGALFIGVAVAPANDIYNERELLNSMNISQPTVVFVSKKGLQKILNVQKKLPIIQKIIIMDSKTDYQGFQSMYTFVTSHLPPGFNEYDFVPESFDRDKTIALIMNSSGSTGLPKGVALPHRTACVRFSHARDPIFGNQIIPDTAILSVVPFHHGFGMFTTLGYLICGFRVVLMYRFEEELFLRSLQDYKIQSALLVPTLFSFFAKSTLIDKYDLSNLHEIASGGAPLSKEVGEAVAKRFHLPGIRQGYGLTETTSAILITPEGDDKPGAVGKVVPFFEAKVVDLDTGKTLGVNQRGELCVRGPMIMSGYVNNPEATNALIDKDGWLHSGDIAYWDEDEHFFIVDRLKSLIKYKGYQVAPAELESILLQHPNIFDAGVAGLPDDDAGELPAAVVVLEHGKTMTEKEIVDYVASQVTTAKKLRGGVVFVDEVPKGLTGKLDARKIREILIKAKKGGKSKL
# Numbers without * were called inactive; ? = inconclusive; nt = no result given. Only some compounds are listed: those with a hit (about 3.8% of all), similar ones and a draw of the others.
SMILES,NALP1 inh,Hsp70 act,HSF1 activator,HSF1 inh,HSP90 inh,p-CIP stab down,HSP90 inh confirm,FLuc counter
Cc1ccccc1-c1nnn(CC(=O)Nc2cccc(S(N)(=O)=O)c2)n1,10,0,15,-1,-1,6,nt,nt
Cc1cc(F)ccc1S(=O)(=O)N1CCCOC1CNC(=O)C(=O)NCC(C)C (configuration not stated),13,nt,-8,-2,-6,-4,nt,nt
Cc1cc(C)cc(NS(=O)(=O)c2ccc(NC(=S)Nc3ccccc3)cc2)c1,47,-1,13,10,-4,-6,nt,nt
CCNC(=S)NNC(=O)c1cc(-c2cccc(OC)c2)nc2ccccc12,4,0,-7,4,-1,10,nt,nt
CCc1ccc(C(=O)Nc2cc(C)ccc2F)s1,-8,0,31,24,-1,-2,nt,nt
Cc1ccc(NC(=S)N2CCC(NC(=O)c3ccc(F)cc3)CC2)cc1,26,nt,12,-8,-3,-6,nt,nt
O=[N+]([O-])c1ccc2oc(C3CCCCC3)nc2c1,0,0,6,-4,2,-18,nt,nt
CCCN1C=CC(=C2C(=O)c3ccccc3C2=O)C=C1,2,0,-85,-83*,92*,-4,96*,91*
Cc1ccccc1NC(=S)Nc1cccc2cnccc12,-11,0,26,12,73*,3,-3,-7
COc1cc(/C=N/Nc2ccc(Cl)c(C(=O)O)c2)ccc1OC(=O)c1ccco1,-7,0,-3,-4,32*,-11,71*,-18
CC1CCCN(c2ccc(C(=O)NCc3ccco3)cc2[N+](=O)[O-])C1 (configuration not stated),39,0,49,18,3,11,nt,nt
Cc1cccc(C(=O)NC(=S)NNC(=O)Cc2ccccc2)c1,23,0,10,5,5,-1,nt,nt
COc1ccc(/C=N/NC(=O)C(N)=O)c(OC)c1OC,14,0,7,0,1,0,nt,nt
O=C(Nc1ccc2nc3n(c(=O)c2c1)CCCCC3)c1cc([N+](=O)[O-])ccc1F,27,nt,-72,-68*,34*,7,15,4
CCOC(=O)c1cc(-c2ccccc2)n(CCC(=O)N2CCN(c3ccccn3)CC2)c1C,46,0,2,-2,3,2,nt,nt
CCNC(=S)NNC(=O)c1cc(-c2ccc(OCC)cc2)nc2ccccc12,3,-1,-55,-41,50*,-4,74*,25*
CCOc1ccc(/C=N/NC(=O)c2ccccc2NC(=O)c2ccc(OC)cc2)cc1,7,0,25,0,19*,-10,10,-25
O=C(/C=C/c1ccccc1)Nc1cc(NC(=O)/C=C/c2ccccc2)cc(C(=O)O)c1,9,nt,-14,-3,32*,-11,41*,9.6*
CCCCN(C)S(=O)(=O)c1c(C)[nH]c(=O)[nH]c1=O,18,0,2,-12,25*,5,1,-7
Cc1ccc(-c2cc(C(=O)N/N=C/c3ccco3)[nH]n2)cc1,10,0,-4,2,22*,-13,19*,24*
CCC(=O)NC1=C(Cl)C(=O)C(NC(=O)CC)=C(Cl)C1=O,5,nt,nt,nt,30*,0,12,75*
CC(C)(C)c1cc(NC(=O)c2cccs2)no1,11,nt,22,18,21*,-5,36*,13*
COc1ccc(OCc2cc(C(=O)O)c(C)o2)cc1,11,nt,16,5,55*,-7,63*,28*
Cc1ccc2nc(-c3ccc(NC(=O)C4CCCO4)cc3)[nH]c2c1 (configuration not stated),0,0,-25,-22,24*,-2,55*,35*
O=C(NC(=S)NNC(=O)c1ccccc1[N+](=O)[O-])c1ccc(Br)cc1,-3,nt,19,8,-2,-3,nt,nt
SMILES,NALP1 inh,Hsp70 act,HSF1 activator,HSF1 inh,HSP90 inh,p-CIP stab down,HSP90 inh confirm,FLuc counter
Cc1ccc(N(C)S(=O)(=O)c2c(C)noc2/C=C/N(C)C)cc1,9,nt,-43,-25,1,2,nt,nt
CC(C)(C)c1ccc(C(=O)NCCOc2ccccc2F)cc1,12,nt,-74,-71*,63*,4,80*,78*
CCOC(=O)Cn1nnnc1C(CC)N(Cc1ccccc1)Cc1cc2cc(C)ccc2[nH]c1=O (configuration not stated),4,0,18,7,-1,0,nt,nt
c1ccc2nc(-c3nc4ccccc4o3)ccc2c1,18,0,-20,-14,32*,-3,81*,76*
CC(C)Oc1ccc(CNC(=O)CCCN2C(=O)C(c3ccccc3)Oc3cccnc32)cc1 (configuration not stated),12,nt,11,1,-4,3,nt,nt
Cc1cccc(CC(=O)N2CCC(N3CCC(C(=O)N4CCOCC4)CC3)CC2)c1,13,0,-1,-8,51*,-6,-7,-8
COc1ccc(OC)c(NC(=O)C2CCCN(S(C)(=O)=O)C2)c1 (configuration not stated),-7,nt,-2,0,-1,-9,nt,nt
COC(=O)c1cc(COc2ccc3c4c(c(=O)oc3c2)CCCC4)c(C)o1,4,0,1,-4,2,-2,nt,nt
O=C(Nc1nnc(-c2ccc(F)cc2)s1)c1ccco1,10,nt,38,8,50*,3,-4,-14
Cc1ccccc1Nc1nc(N)nc(COC(=O)c2ccc(S(=O)(=O)N(C)C)cc2)n1,25,0,-4,-8,0,-11,nt,nt
CC(NC(=O)CN(C)S(=O)(=O)c1cnc[nH]1)c1ccccc1 (configuration not stated),0,0,-5,3,-3,8,nt,nt
COc1ccc(-n2nnc3c(=O)n(CC(=O)N4CCCc5ccccc54)cnc32)cc1,nt,0,1,-2,-5,-18,nt,nt
CN(C)/C=N/S(=O)(=O)c1ccc(Cl)cc1,8,0,-2,-6,4,1,nt,nt
Cc1ccc(CNC(=O)CSc2ncn[nH]2)cc1,14,nt,5,-5,-3,-6,nt,nt
COc1ccc(CCNC(=O)c2nnn(-c3ccc4c(c3)OCCO4)c2N)cc1OC,8,0,-78,-76*,29*,4,64*,66*
Cc1ccc(NNc2c(C)nc3ccccc3nc2=O)cc1,18,0,28,18,1,-3,nt,nt
CCOCCc1c(O)nc(SCCOc2ccc(C)c(C)c2)[nH]c1=O,13,0,-3,0,0,-8,nt,nt
CCOc1ccc(N=C(NN)c2ccc3ccccc3n2)cc1,32,0,-84,-82*,28*,-2,12,-4
Fc1ccc(OCc2nc(-c3ccc(Br)o3)no2)c(F)c1,-8,0,17,4,-1,-14,nt,nt
Cc1ccsc1/C=N/Nc1ccc(C(=O)O)cc1,21,nt,-48,-48,68*,-8,81*,77*
